The structures appear in SMILES notation. Several values for one entry are separate records, joined by “and”; a condition that tells them apart may be missing. Equal entries are not always repeated. Out of some 59,000 compounds screened, fewer than 10 were called active. Only a sample is shown. Values without a mark were called inactive. The rule behind the calls is not given here.

This test in a line: qHTS Assay for Spectroscopic Profiling in A647 Spectral Region. As to conditions: Compound fluorescence, A647 channel (570/671 nm), Tris buffer; active compounds read high. The source says: NIH Molecular Libraries Screening Centers Network [MLSCN] NIH Chemical Genomics Center [NCGC] […] Occasionally, the artifactual effect may originate from the compounds own spectral or other biophysical properties which generally tend to track its assay concentration. Pre-screening/profiling the library with respect to the compounds spectral properties should help one exclude false positives early on. While the most informative fluorescent profiling data set is obtained by performing a full excitation and emission scan of each well by using a monochromator-based plate reader, such an approach is practical only on a very limited scale as scanning each well requires long time. An alternative approach, applied here, is to perform plate reader scans using selected excitation and emission wavelength pairs to generate a multidimensional relational database that correlates compound concentration and the respective relative fluorescence intensity at a given wavelength set. A standard curve of Alexa 647 (A647) present on each plate as six-point concentration series, was used to compute a normalized fluorescence response, termed dye-equivalent concentration, for each compound at each concentration.
NCGC Assay Protocol Summary: Buffer: 100 mM Tris buffer, pH 8.0 Dye standard plate: The wells in columns 1 through 4 of a Kalypsys polypropylene 1536-well compound plate were filled with standard solutions of fluorophore corresponding to the spectral region of interest. Solutions of A647 were placed in the following wells: AC1, AD1: 3 mM, AC2, AD2: 300 uM, AC3, AD3: 30 uM, AC4, AD4: zero (DMSO), AE1, AF1: 3 uM, AE2, AF2: 900 nM, AE3, AF3: 300 nM, AE4, AF4: zero (DMSO). Assay Steps: Six uL of buffer were dispensed to 1536-well Greiner black plates. Compounds and dye standards (23 nL) were transferred via Kalypsys PinTool. The plates were incubated for 15 min at room temperature, and then read on ViewLux (Perkin-Elmer) High-throughput CCD imager using 570 nm and 671 nm excitation and emission filter set. Keywords: NIH Roadmap, MLSCN, MLI, MLSMR, qHTS, NCGC, A647, A-647, Fluorescent Profiling.
(Quantitative high-throughput screening tests each substance at several concentrations.)
For `CCOc1cc(CO)ccc1OCC(=O)N1CCCCC1`, the max dye-equivalent concentration is 5.6 nM.

For the compound `COC(=O)Nc1c(C)n(C)n(-c2ccccc2)c1=O`, the max dye-equivalent concentration is 1 nM. As to `CCN(CC)C(=O)C1CCC(C)(C(=O)O)C1(C)C` (centres undefined), the max dye-equivalent concentration is 5.6 nM. The value for `O=C(O)c1c(Br)c(Br)c(Br)c(Br)c1C1c2ccc(O)cc2Oc2cc(O)ccc21` was 1 nM; that for `O=C(Nc1ccon1)c1cccc(Cl)c1` was 1 nM.

Regarding `Cc1cccc2cc(CN(Cc3ccc4c(c3)OCO4)Cc3nnnn3C3CCCC3)c(=O)[nH]c12`, the max dye-equivalent concentration was 1 nM. For the compound `COCCCn1c(CCC(=O)O)ccc1-c1ccc(F)cc1`, the max dye-equivalent concentration was 26 nM. As for `COCCn1nnnc1CN1CCC(NC(=O)Nc2cccc(OC)c2)CC1`, the max dye-equivalent concentration is 41 nM. The value for `O=C(O)[C@@H](S)[C@H](S)C(=O)O` was 1.2 nM; that for `COCCCNC(=O)CSc1nc2ccc(N3CCOCC3)cc2c(=O)n1CCc1ccccc1` was 19 nM. For `Cc1ccc(-c2noc(CSc3nnc(-c4ccccc4)n3C)n2)cc1`, the max dye-equivalent concentration is 17 nM. For `COc1ccc(C2OC(=O)CC2C(=O)NC(C)C)cc1` (centres undefined), the max dye-equivalent concentration was 2.6 nM. The same measure for `Cc1cc(Cl)c(S(=O)(=O)NCC2CCCO2)cc1OCC(N)=O` (centres undefined): 1 nM. As to `CC1(N2CCOCC2)CC2(O)C(=[N+]1[O-])CCc1nonc12` (centres undefined), the max dye-equivalent concentration is 31 nM. Turning to `Cc1ccc(C(=O)O)cc1S(=O)(=O)NCC1CCCO1` (centres undefined), the max dye-equivalent concentration is 1 nM. On to `O=C(c1ccncc1)N1CCC2(CCCN(C(c3ccccc3)c3ccccc3)C2)CC1`, for which the max dye-equivalent concentration was 10 nM. The value for `C[C@@H]1CC[C@H]2[C@H](C)[C@H]3[C@H](C[C@H]4[C@@H]5CC=C6C[C@@H](O)CC[C@@]6(C)[C@@H]5C[C@@H](O)[C@]34C)N2C1` was 2.4 nM; that for `Cn1nnnc1SCC(=O)N1CCN(C(c2ccccc2)c2ccccc2)CC1` was 1 nM. On to `CCCC(C)n1[nH]c(=O)c2c(C)cc(C)nc21` (centres undefined), for which the max dye-equivalent concentration was 16 nM.

For `N#Cc1c2c(c(-c3ccccc3)[nH]c1=O)CCCC2`, the max dye-equivalent concentration is 55 nM. The value for `Cc1ccccc1C(=O)Nc1cccc(-c2nnc(SCC(=O)O)n2C)c1` was 18 nM. The same measure for `O=C(Nc1ccccc1C(=O)N1CCOCC1)C1CCC(=O)N1C1CCCC1` (centres undefined): 14 nM; for `O=S(=O)(c1ccccc1)N(CC(O)CN1CCCCC1)c1ccccc1` (centres undefined): 1 nM. The same measure for `CCC(C)(C)n1nnnc1C(c1cccs1)N1CCN(Cc2ccccc2)CC1` (centres undefined): 35 nM; for `Cc1c(C(=O)Nc2ccccc2Cl)oc2ccc(S(=O)(=O)N3CCC4(CC3)OCCO4)cc12`: 45 nM. As for `CCC(Oc1ccccc1)C(=O)NCc1cccnc1` (centres undefined), the max dye-equivalent concentration was 1.3 nM.

For the compound `CC(C)OC(=O)c1sc2nc3c(cc2c1N)C(=O)CCC3`, the max dye-equivalent concentration is 12 nM.

On to `Cn1cc(-c2nc3cncnc3n(-c3ccccc3)c2=O)c2ccccc21`, for which the max dye-equivalent concentration was 1 nM. In the case of `O=C(/C=N/O)Nc1ccccc1`, the max dye-equivalent concentration was 1 nM.

For the compound `CCOC(=O)N1CCN(S(=O)(=O)c2ccc(C(=O)Nc3ccc(F)cc3F)cc2)CC1`, the max dye-equivalent concentration was 29 nM.

Consider `COc1ccccc1N1CCN(CCCCOc2ccc(F)cc2)CC1`, for which the max dye-equivalent concentration was 1 nM. The value for `COc1ccc2nc(N3CCCC(O)C3)c(C#N)cc2c1` (centres undefined) was 22 nM; that for `CCCCN(CC)CCCNC(=O)CS(=O)(=O)Cc1nc(-c2cccc(OC)c2)oc1C` was 1 nM; that for `COC(=O)c1ccccc1NC(=O)CN(Cc1ccccc1)S(C)(=O)=O` was 1 nM. The same measure for `COc1cccc(OC)c1OCCN1CCN(C(=O)c2ccco2)CC1`: 1 nM. The value for `Cc1cc(Cl)ccc1N1C(=O)CC(SCCC(=O)O)C1=O` (centres undefined) was 1 nM. In the case of `COc1ccc(CC(=O)Nc2c3c(nn2-c2cccc(Cl)c2)CS(=O)C3)cc1` (centres undefined), the max dye-equivalent concentration was 12 nM. The value for `Cc1c(C(=O)OCc2cc(=O)n3cc(Br)ccc3n2)oc2ccccc12` was 28 nM; that for `CCOC(=O)N1CCN(C(=O)c2cn(C)c3ccc(S(=O)(=O)N4CCCC4)cc3c2=O)CC1` was 21 nM; that for `Cc1cc(NC(=O)COc2ccc(Cl)cc2Cl)n(CCC#N)n1` was 18 nM.

In the case of `Cc1ccc(S(=O)(=O)NCc2cn3ccsc3n2)c(C)c1`, the max dye-equivalent concentration is 18 nM. The value for `CCOc1cc(-c2nc3cc(C)ccn3c2NCC2CCCO2)ccc1O` (centres undefined) was 14 nM; that for `CC(C)C(C(=O)NC1CCCCC1)N(CC1CCCO1)C(=O)CNS(=O)(=O)c1ccc(F)cc1` (centres undefined) was 1 nM; that for `COc1ccccc1N1CCN(c2nc3ccccc3n3nnnc23)CC1` was 42 nM.

Consider `O=C(c1cccc(F)c1)N1CCC2(CC1)CCN(c1ccccc1)CC2`, for which the max dye-equivalent concentration is 1.1 nM.

Turning to `COc1ccccc1CNCc1cccs1`, the max dye-equivalent concentration is 25 nM. The same measure for `O=C(CN1C(=O)COc2ccccc21)NCCN1CCc2ccccc2C1`: 23 nM. In the case of `CC(C)CCNC(=O)C(C)N(C(=O)Cn1nnc(-c2ccc(F)cc2)n1)C1CCCC1` (centres undefined), the max dye-equivalent concentration was 1 nM. Regarding `CN1CCN(S(=O)(=O)c2ccc(NC(=O)c3ccco3)cc2)CC1`, the max dye-equivalent concentration is 3.8 nM. Regarding `CCOC(=O)CSc1nc2sc3c(c2c(=O)[nH]1)CC(C)(C)OC3`, the max dye-equivalent concentration was 2.2 nM.

Regarding `Cc1cc(=O)oc(C)c1C(=O)Nc1cnc2ccccc2c1`, the max dye-equivalent concentration is 5.4 nM. With `CN(C)CCSc1nc(N)c2c3c(sc2n1)COC(C)(C)C3`, the max dye-equivalent concentration was 6.7 nM. The same measure for `Cc1ccc(C(=O)CSc2nnc(Cn3nnc4ccccc43)n2C)cc1`: 15 nM.

On to `CCCc1cc(=O)n2[nH]c(SCc3ccccc3)nc2n1`, for which the max dye-equivalent concentration was 28 nM.

For `O=C(c1ccco1)N(Cc1nc2ccccc2c(=O)[nH]1)C1CCCC1`, the max dye-equivalent concentration was 41 nM. In the case of `COC(=O)[C@H](CCSC)NC(=O)Nc1ccc(OC)cc1`, the max dye-equivalent concentration is 5.2 nM.

Turning to `CC[N+](C)(CC)CCC[n+]1c(-c2ccccc2)c2cc(N)ccc2c2ccc(N)cc21`, the max dye-equivalent concentration was 1.7 nM. With `O=c1c(CCc2ccccc2)nc2cnc(N3CCNCC3)nc2n1Cc1cccs1`, the max dye-equivalent concentration is 1 nM. Take `O=C(OCC(=O)N1CCN(C(=O)c2ccco2)CC1)c1ccccc1Cc1ccccc1`: the max dye-equivalent concentration was 7.2 nM. `CCOc1ccccc1N=C1NC(=O)CS1`: the max dye-equivalent concentration was 4.1 nM. The value for `CCOC(=O)C1CCN(C(c2cc3cc(C)cc(C)c3[nH]c2=O)c2nnnn2C2CCCCC2)CC1` (centres undefined) was 1 nM; that for `CCCSC1=C(C#N)C(c2ccccc2C)C(C(=O)OC)C(=O)N1` (centres undefined) was 58 nM; that for `COCC(C)n1c(SCc2ccc(C(=O)OC)o2)nc2ccccc2c1=O` (centres undefined) was 1.6 nM. The value for `COC(=O)c1ccc(C2CC(=O)Nc3cc(OC)c(OC)cc32)cc1` (centres undefined) was 1 nM; that for `CC(C)c1nc(N2CCOCC2)c(C#N)c2c1COC(C)(C)C2` was 69 nM; that for `CCCC(=O)Nc1c(O)c2ccccc2[nH]c1=O` was 1 nM. As to `C=C(C)CSc1nc(N)c2c3c(sc2n1)CCC3`, the max dye-equivalent concentration was 1.9 nM.

As to `O=C(OC1CCOC1=O)c1ccc(-c2nc3ccccc3s2)s1` (centres undefined), the max dye-equivalent concentration was 1 nM. The same measure for `CCCS(=O)(=O)C(=C1Nc2ccccc2N1)S(=O)(=O)CCC`: 1 nM.

As for `CSc1sc(C)cc1C1C(C#N)=C(N)N(c2cccnc2)C2=C1C(=O)CCC2` (centres undefined), the max dye-equivalent concentration was 18 nM. On to `CCN(CC)C(=O)N1CCN(C(=O)c2ccc(C)cn2)CC1`, for which the max dye-equivalent concentration was 1 nM.

With `CCC(CC)c1nnc(NS(=O)(=O)Cc2ccccc2)s1`, the max dye-equivalent concentration is 5 nM. The same measure for `COC(=O)c1c(NC(=O)c2cccs2)sc2c1CCCC2`: 1 nM; for `CC1CCC(NC(=O)c2ccc(N3CCCC3=O)cc2)CC1` (centres undefined): 6 nM.

On to `CCCNC(=O)Nc1ccccc1C(=O)Nc1ccc(OC)cc1`, for which the max dye-equivalent concentration was 1.2 nM. As to `COc1ccccc1-n1nnnc1S(=O)(=O)Cc1ccc(Cl)cc1`, the max dye-equivalent concentration was 37 nM. The same measure for `CCN1C(=O)/C(=C2/Sc3ccccc3N2CCCS(=O)(=O)O)SC1=S`: 1 nM. The same measure for `CCCCC(=O)Nc1ccc(C(=O)NCCCn2ccnc2)cc1`: 2.5 nM. The value for `CCOC(=O)CNC(=O)CSc1nnc(COc2ccc(Cl)cc2)n1CC` was 39 nM. As for `N#C/C=C1\Sc2ccccc2C(=O)N1CC(=O)N1CCN(S(=O)(=O)c2ccccc2)CC1`, the max dye-equivalent concentration was 1 nM. The same measure for `N#CC1=C(N)C(C#N)(C#N)[C@H](c2ccsc2)[C@H]2COCC=C12`: 25 nM; for `CC(C)C[C@H](NC(=O)[C@@H]1O[C@H]1C(=O)O)C(=O)NCCCCN=C(N)N`: 60 nM and 51 nM; for `Cc1ccc2[nH]c3c(c2c1)CN(C(=O)CN1CCN(c2ccccc2)CC1)CC3`: 12 nM. The same measure for `Cc1ccc(C(C(=O)NC2CCCC2)N(Cc2ccco2)C(=O)CCC(=O)Nc2ccccn2)cc1` (centres undefined): 23 nM; for `CC(=O)/C(C)=N\O`: 34 nM. The same measure for `COC(=O)c1cc(C(=O)OC)cc(N2C(=O)CC(N3CCN(c4ccccc4)CC3)C2=O)c1` (centres undefined): 14 nM; for `CC(=O)Nc1ccc(S(=O)(=O)Nc2nc3n(n2)C(c2ccccc2)CC(=O)N3)cc1` (centres undefined): 16 nM; for `N#Cc1c(N)sc2c1CCN(C(=O)OCc1ccccc1)C2`: 36 nM. `O=S(=O)(c1cccc(S(=O)(=O)N2CCC(n3nnc4ccccc43)CC2)c1)N1CCCCC1`: the max dye-equivalent concentration was 23 nM.

(Values after PubChem BioAssay AID592 (National Center for Advancing Translational Sciences (NCATS), 2007).)
